# Results as given in PubChem BioAssay (NCATS).
# Records with an inconclusive call do not appear. Unmarked numbers belong to inactive results. Calls follow the shape of the dose curve; as a rule, active = well fitted cell-killing curve with a large enough effect; inconclusive = small, poorly fitted or top-dose-only effect; inactive = flat fitted curve, though single readings scatter.
# Test: NCATS anti-infectives library activity on HEK293 viability as a counter-qHTS vs the C. elegans viability qHTS (AID 1745854);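 also: HEK293 cells exposed to compounds for 24 hr before the viability read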
# Conditions: HEK293 viability counter-screen; series mostly up to 41.8 µM; activity change, negative = cytotoxicity: at the top concentration
# In short: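 Cytotoxicity in human HEK293 cells is measured by ATP-dependent CellTiter-Glo luminescence following a 24 hr incubation with titrated library compounds at 37C. Top final concentration is 41.7 uM.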
# % is scaled to controls: 0 for no effect and ±100 for the full control effect.
row,Compound,"activity change, negative = cytotoxicity"
1,Cc1nnc(C(C)C)n1C1CC2CCC(C1)N2CC[C@H](NC(=O)C1CCC(F)(F)CC1)c1ccccc1 (stereo partly specified),15.1%
2,O=C(O)C[C@H](O)C[C@H](O)/C=C/c1c(C2CC2)nc2ccccc2c1-c1ccc(F)cc1,-7.26%
3,Cc1c(-c2ccnn2C)cc(C(=O)NCc2ccc(S(C)(=O)=O)cn2)c(=O)n1-c1cccc(C(F)(F)F)c1,-5.56% [at 18.2 µM]
4,CCOC(=O)[C@H]1O[C@@H]1C(=O)N[C@@H](CC(C)C)C(=O)NCCC(C)C,-6.6%
5,NS(=O)(=O)OC[C@@H]1C[C@@H](n2ccc3c(N[C@H]4CCc5ccccc54)ncnc32)C[C@@H]1O,-16.9%
6,CCOc1nc2cccc(C(=O)O)c2n1Cc1ccc(-c2ccccc2-c2noc(=O)[nH]2)cc1,-18.2%
7,CCN(CC)Cc1cc(Nc2ccnc3cc(Cl)ccc23)ccc1O,-29.6%
8,COC(=O)C1=CO[C@@H](O[C@@H]2O[C@H](CO)[C@@H](O)[C@H](O)[C@H]2O)[C@@H]2[C@@H](C)[C@@H](O)C[C@H]12,4.61%
9,OC[C@H]1O[C@@H](Oc2cc(O)cc(/C=C/c3ccc(O)cc3)c2)[C@H](O)[C@@H](O)[C@@H]1O,-5.26%
10,CC(C)(O)CNc1nc(Nc2ccnc(C(F)(F)F)c2)nc(-c2cccc(C(F)(F)F)n2)n1,-8.98%
11,N[C@H]1C[C@H]1c1ccc(-c2cccc(O)c2)cc1,-1.71%
